Test results from PubChem BioAssay (NCI).
About 83,000 compounds went through this panel and 20% of them were active in at least one assay; those are over-represented in the sample as a whole.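 Negative percent growth values reflect cell death: -40 means 40% of the cells present at the start died, and -100 means all died.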 Activity calls are given as the source filed them. The calls were made as follows: active = growth percent below 10; inactive = the rest.

Tested on: HL-60(TB) leukemia
Experiment: NCI-60 one-dose screen, 48 h (100 = growth as untreated, 0 = no growth, -100 = all killed)
Conditions: 10 µM unless noted

Structure (SMILES) | growth
COc1cc2cc(NCc3ccc(Cl)cc3)nc(C)c2cc1OC | 31.3% (inactive)
Ic1ccccc1I | 94.1% (inactive)
O=C1Nc2ccccc2/C1=C/C(=N/c1nnc(-c2ccccc2)s1)c1ccccc1 | -32.9% (active)
Cc1nc(N)nc(N[C@@H](C)c2nc3cccc(NCc4ccc(C(=O)NO)cc4)c3c(=O)n2-c2ccccc2)n1 | 43.1% (inactive)
N#Cc1c(C#N)c(SSc2c(C#N)c(C#N)c(N)n2-c2ccccc2)n(-c2ccccc2)c1N | 99.2% (inactive)
COc1cc2c(c(OC)c1OC)-c1ccc(N)c(=O)cc1[C@@H](NC(C)=O)CC2 | 3.69% (active)
O=S(=O)(NCCCNc1nccc(-c2c(-c3cccc(O)c3)nc3occn23)n1)c1ccc(Cl)cc1 | 56.1% (inactive)
CC(=O)CCS(=O)c1ccccc1 (centres undefined) | 97.4% (inactive)
CCNc1cc2c(cc1Br)-c1ccccc1C2=O | 110% (inactive)
C=CCOc1cccc(/C=C/C(=O)c2sc(Nc3cccnc3)nc2C)c1 | 43.3% (inactive)
O=C(Nc1ccc(Cl)cc1)c1cc2cc(F)ccc2cc1O | -4.75% (active)
COc1ccc(C(=O)c2ccc(C)cc2)c(OC)c1OC | 93.4% (inactive)
CC1SC(c2c(Cl)cccc2Cl)N(NC(=O)c2[nH]c3ccc(F)cc3c2-c2ccccc2)C1=O (centres undefined) | 103% (inactive)
CCN1CCN(C(=O)[C@]23CC[C@@H](C)[C@H](C)[C@@H]2C2=CC[C@@H]4[C@@]5(C)C/C(=C/c6ccncc6)C(=O)C(C)(C)[C@@H]5CC[C@@]4(C)[C@]2(C)CC3)CC1 | -33.1% (active)
